Each structure is given as a SMILES string. About 83,000 compounds went through this panel and 20% of them were active in at least one assay; those are over-represented in the sample as a whole.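 Method: cells in 96-well plates; compound added at one concentration; 48 h incubation; percent growth measured; values under 10 scored active.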 A number with no mark means an inactive call.

This assay deals with PC-3 prostate. In words: NCI-60 one-dose screen, 48 h (100 = growth as untreated, 0 = no growth, -100 = all killed). As to conditions: 10 µM. The procedure: Growth inhibition of the PC-3 human tumor cell line is measured as a screen for anti-cancer activity. Cells are grown in 96 well plates and exposed to the test compound for 48 hours. Compounds are tested at a single concentration, which is 10^-5 M for most compounds. The reported endpoint is percent growth (GI% or GIPRCNT), where numbers from 0 - 100% represent growth inhibition, and numbers from -100% - 0 represent cell death. For example, a value of 40 represents 60% growth inhibition. A value of 0 means no net growth occurred over the course of the experiment. A value of -40 indicates 40% of cells at the beginning of the experiment died by the end of the experiment. A value of -100 means all cells are dead at the end of the experiment.
NCI-60 Human Tumor Cell Lines Screen was performed using the standard one-dose NCI protocol, which is described in more detail at https://dtp.cancer.gov/discovery_development/nci-60/default.htm.
Compounds with GIPRCNT values below 10 were considered active. Activity score was based on GIPRCNT using the following formula: […]
Score is 0 for GIPRCNT values of 100 or above, 50 for GIPRCNT values of 0, and 100 for GIPRCNT values of -100.
`O=C(NN=C1CCCCC1)C(=O)NN=C1CCCCC1`: the growth was 89%.

In the case of `Cc1cc2nc(CC(=O)c3cccc([N+](=O)[O-])c3)c(=O)[nH]c2cc1C`, the growth is 68%.

As for `CCS(=O)(=O)c1cc(=O)[nH]c(=O)[nH]1`, the growth is 124%.

`CC(C)OC(=O)c1cc(NC(=S)OC(C)C)ccc1Cl`: the growth was 83.3%.

In the case of `CC(=O)Nc1ccc(NC(C)=O)c2c1C(=O)c1ccccc1C2=O`, the growth is 81.9%.

Consider `COc1ccc(/C=C/c2cccc[n+]2C)cc1`, for which the growth was 87%.

As to `CCCC1(c2ccccc2)NC(=O)NC1=O` (stereo not given), the growth is 99%.

Take `CCN1C(=O)/C(=C/C=C/N(C)c2ccccc2)SC1=S`: the growth is 85.1%.

Consider `OC1CCCc2ccccc21` (stereo not given), for which the growth was 103%.

With `CC(C)COC(=O)COC(=O)OCCOCCOC(=O)OCC(=O)OCC(C)C`, the growth is 94.8%.

On to `Cc1cccc([N+](=O)[O-])c1Cl`, for which the growth is 102%.

With `COC(=O)Nc1nc2ccc(C(=O)c3cccs3)cc2[nH]1`, the growth was 22.7%.

Turning to `CCC(C)(C)C1CCC(O)CC1` (stereo not given), the growth was 99.2%.

With `CCOC(=O)c1cc(/C=C/c2cccc(Cl)c2)on1`, the growth is 85.1%.

Turning to `C/C(O)=C(\C=N\C(N)=S)C(=O)Nc1ccccc1`, the growth was 93.5%.

For the compound `Nc1nc(N)c(N=Nc2ccc(C(=O)O)cc2)c(N)n1`, the growth was 101%.

As for `COc1ccc(NC(=O)CCl)cc1`, the growth was 74.6%.

For the compound `CC1Cc2ccccc2O1` (stereo not given), the growth is 106%.

With `Cc1cc(=O)[nH]c(NN=C2CCCC2)n1`, the growth is 80.7%.

Turning to `CC(C)C(C#N)(C(C)C)C(C)C`, the growth was 92.7%.

On to `c1cc2cccc3c4cccc5cccc(c(c1)c23)c54`, for which the growth was 93.5%.

With `O=C(c1ccccc1)C1CCC1`, the growth was 90.4%.

As for `Cc1ccc(S(=O)(=O)O)c(C)c1`, the growth is 99.1%.

On to `C[C@@H](c1ccccc1)[C@@H](C(=O)O)c1ccccc1`, for which the growth was 94.5%.

With `Cc1cc(N)c(S(=O)(=O)O)c(N)c1`, the growth was 85.4%.

Turning to `CCOC(=O)C1OC1c1ccccc1` (stereo not given), the growth was 98.8%.

Consider `O=C(c1ccc(O)cc1)c1ccc(O)cc1`, for which the growth was 103%.

`CC1CC(O)C2C3(C)CCCC2(COC3=O)C12CCC1(CCOC1=O)O2` (stereo not given): the growth is 94%.

Take `c1ccc2c(c1)Sc1ccccc1S2`: the growth is 91.4%.

As to `CC(C)(C)n1nc(C2CC2)c(Br)c1NC(=O)c1ccccc1F`, the growth is 91.5%.

As for `Cc1ccccc1C1N=C2Oc3ccccc3C=C2C(=O)N1` (stereo not given), the growth is 16.3%.

As to `CC(=O)OC1CC2C(C)(C)OC3CC(=O)OCC32C2CCC3(C)C(=CCC3c3ccoc3)C12C` (stereo not given), the growth is 105%.

In the case of `Cc1cc2nc(CC(=O)c3ccccc3)c(=O)[nH]c2cc1C`, the growth was 88.4%.

As to `O=C1Cc2ccccc2C(=O)O1`, the growth is 85.1%.

In the case of `C#CC(C)(O)c1ccc(Cl)cc1` (stereo not given), the growth is 96.6%.

For `C#Cc1cccc(NC(=O)c2ccc(Cl)cc2Cl)c1`, the growth was 82.6%.

Turning to `C/C(=C\c1cc(Cl)ccc1OCC(=O)O)[N+](=O)[O-]`, the growth is 96.2%.

In the case of `CC(C)(N)COS(=O)(=O)O`, the growth is 95.9%.

Take `O=C(O)CCCC(=O)O`: the growth is 95.1%.

Regarding `CC(CN1CCCCC1)NC(=O)c1scnc1-c1ccccc1` (stereo not given), the growth was 92.9%.

(Values after PubChem BioAssay (NCI).)
